NadD inh – NadD (S. aureus) enzyme inhibition | purified NadD enzyme, colorimetric absorbance read-out | inhibition, % at 20 µM | 360,000 tested, 0.78% active; in the data active = inhibition above about 26%
DSG3 Ab inh – human desmoglein-3 autoantibody binding inhibition. DSG3-coupled beads, scFv-anti-DSG3-GFP binding, flow cytometry; stronger effect = lower value. AID 588358. 310,000 tested, 0.48% active. P32926. binding (percent of control), % at 10 µM;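 active = binding more than 3 SD below its plate's average and above zero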;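 also: hits lower antibody fragment binding to DSG3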
Target sequence (P32926 whole entry, looked up, the tested form may be a part): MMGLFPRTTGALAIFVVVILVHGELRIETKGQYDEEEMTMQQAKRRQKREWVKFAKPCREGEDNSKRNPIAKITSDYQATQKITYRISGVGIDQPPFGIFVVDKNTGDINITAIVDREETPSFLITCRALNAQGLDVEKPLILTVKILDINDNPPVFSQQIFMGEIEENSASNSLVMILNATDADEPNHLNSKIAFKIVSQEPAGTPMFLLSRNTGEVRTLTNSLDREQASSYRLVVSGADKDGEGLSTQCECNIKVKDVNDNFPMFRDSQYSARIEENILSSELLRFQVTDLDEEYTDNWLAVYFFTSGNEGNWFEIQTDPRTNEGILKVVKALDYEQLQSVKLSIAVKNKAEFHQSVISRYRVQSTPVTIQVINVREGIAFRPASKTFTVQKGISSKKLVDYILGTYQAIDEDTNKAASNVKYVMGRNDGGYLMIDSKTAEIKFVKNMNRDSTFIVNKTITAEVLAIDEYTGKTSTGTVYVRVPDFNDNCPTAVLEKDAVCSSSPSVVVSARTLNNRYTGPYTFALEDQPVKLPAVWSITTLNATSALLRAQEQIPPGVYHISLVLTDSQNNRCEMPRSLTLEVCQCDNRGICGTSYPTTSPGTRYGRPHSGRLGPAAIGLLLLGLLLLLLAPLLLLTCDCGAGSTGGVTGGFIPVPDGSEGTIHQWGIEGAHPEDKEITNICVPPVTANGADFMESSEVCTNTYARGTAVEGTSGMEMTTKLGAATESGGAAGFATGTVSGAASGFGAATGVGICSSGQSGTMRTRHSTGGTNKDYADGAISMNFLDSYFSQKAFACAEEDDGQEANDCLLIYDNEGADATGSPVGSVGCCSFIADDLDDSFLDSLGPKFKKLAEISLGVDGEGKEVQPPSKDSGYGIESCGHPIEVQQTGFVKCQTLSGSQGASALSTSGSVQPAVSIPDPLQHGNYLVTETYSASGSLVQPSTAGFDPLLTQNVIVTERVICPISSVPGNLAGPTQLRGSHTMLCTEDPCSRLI
MsrA inhibitor – inhibitors of bovine MsrA; AID 651718; purified bovine MsrA, absorbance read-out; inhibition, % at 15.5 µM; 360,000 tested, 0.75% active
rCAG binder – binds r(CAG) RNA repeats. r(CAG) RNA repeat, TO-PRO-1 dye displacement fluorescence. inhibition, % at 3 µM. AID 651821. 370,000 tested, 1.3% active;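 active = inhibition above the plate cutoff, the mean of all test compounds on that plate plus 3 SD, cut at about 35% in these data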;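 also: higher means more dye released from RNA so lower well fluorescence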
bovine MsrA act – bovine methionine sulfoxide reductase A activation; purified bovine MsrA, absorbance read-out; activation, % at 10.6 µM; 360,000 tested, 0.3% active; AID 602163; in the data active = activation above about 7.5%
DAGLB inhibitor – diacylglycerol lipase beta (human) inhibition; AID 504411; Q8NCG7; 340,000 tested, 0.059% active; inhibition, % at 5.17 µM; HEK293T DAGLB membrane lysate, EnzChek fluorogenic substrate; in the data active = inhibition above about 34%
MsrA inh confirm – confirmation of bovine MsrA inhibitors; shares compounds with MsrA inhibitor; purified bovine MsrA, absorbance read-out; 2,300 tested, 41% active; inhibition, % at 15.5 µM; AID 651822;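 also: coupled to thioredoxin reductase with NADPH and selenocystamine and DMSO as substrate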
Numbers stand for hits; . = inactive; / = no result given. An excerpt weighted towards active compounds, which were near 3.2% of everything screened. Rule as the data show it, unless noted: active = inhibition above about 4.5%; inactive = the rest.

SMILES	NadD inh	DSG3 Ab inh	MsrA inhibitor	rCAG binder	bovine MsrA act	DAGLB inhibitor	MsrA inh confirm
Cc1cc(/C=C(/C#N)c2nc3ccccc3[nH]2)c(C)n1-c1cc(C(=O)O)cc(C(=O)O)c1	.	.	4.9	.	.	.	.
CCOc1cc(/C=C2\SC(=S)N(N3CCOCC3)C2=O)ccc1O	.	.	.	.	.	.	/
Cc1ccc(CN2CCCCC(NC(=O)Nc3cccc([N+](=O)[O-])c3)C2=O)cc1 (stereo unspecified)	/	/	/	.	/	/	/
COc1cc(C)nc(N(Cc2ccccc2)S(=O)(=O)c2ccccc2)n1	.	.	5.6	.	.	.	.
CCOC(=O)c1ccc(Nc2c(OCC)c(=O)c2=O)cc1	.	.	5.9	.	.	.	.
C=Cc1ccc(CC2(C)C(=O)Nc3ccc(-c4cccnc4)cc32)cc1 (stereo unspecified)	.	/	13.1	.	.	/	6.3
CCN(CC)C(=O)C(=O)c1cccn1-c1cccc(Cl)c1C#N	.	.	.	.	.	.	/
N#Cc1cn(-c2ccccc2)nc1-c1ccco1	.	.	5.2	.	.	.	.
COc1ccc(-c2cc(C(=O)Nc3ccc(S(=O)(=O)Nc4onc(C)c4C)cc3)c3ccccc3n2)cc1OC	.	.	.	.	.	.	/
COc1ccc(C2=NS(=O)(=O)N(C)C(C(=O)N3CCCCC3C)=C2)cc1 (stereo unspecified)	.	.	5.9	.	.	.	.
Cc1cc(/C=C(\C#N)C(=O)O)c(C)n1CC(C)C	.	.	7.2	.	.	.	.
Nc1ccc(-c2nc3ncccc3o2)cc1	.	.	6.9	.	.	.	4.6
Cc1ccc(C)c(NC(=O)Cn2nnc(-c3ccncc3)n2)c1	/	/	/	.	/	/	/
O=C(CN(CC1CCCO1)C(=O)CCC(=O)Nc1nccs1)NCC1CCCO1 (stereo unspecified)	.	/	.	.	.	.	/
O=C(CSc1ccccn1)N/N=C/C=C/c1ccccc1	.	.	4.9	.	.	.	.
COc1ccc(-n2c(SCC(=O)N/N=C(/C)c3cccc(O)c3)nc3ccccc3c2=O)cc1	/	/	/	.	/	/	/
Cn1cc(C(=O)N/N=C/C=C/c2ccccc2)ccc1=O	.	.	9.7	.	.	.	5.1
COc1ccc(C2=NS(=O)(=O)N(C)C(C(=O)NCc3ccccn3)=C2)cc1	.	.	4.7	.	.	.	.
COc1cc(C=Nn2c(-c3n[nH]c4c3CCC4)n[nH]c2=S)ccc1OCc1ccccc1	/	/	/	.	/	/	/
COc1ccc(/C=C(\NC(=O)c2ccco2)C(=O)Nc2ccc(C(C)=O)cc2)cc1	.	.	5.4	.	.	.	6.2
O=C1/C(=C\c2cc(Cl)c(O)c(Cl)c2)SC(=S)N1Cc1ccccc1	.	.	.	.	.	.	/
COc1ccc(CN2C[C@]3(C=C4CCCCC4n4c(=O)n(-c5ccccc5)c(=O)n43)N(C(=O)OCc3ccccc3)C2=NC(=O)c2ccccc2)c(OC)c1 (stereo partly specified)	/	/	/	.	/	/	/
C/C(N)=C(/C#N)C(=O)CSc1nn(-c2ccc(Cl)cc2)c(=S)s1	.	.	21.0	.	.	.	14.0
Cc1ccc(C2=N/C(=C\N(C)C)C(=O)O2)cc1	.	.	5.2	.	.	.	5.5
Cc1ccc(S(C)(=O)=O)cc1C(=O)Nc1ccc(S(=O)(=O)Nc2nccs2)cc1	.	.	.	.	.	.	/
SMILES	NadD inh	DSG3 Ab inh	MsrA inhibitor	rCAG binder	bovine MsrA act	DAGLB inhibitor	MsrA inh confirm
Cc1ccc(N(C)c2nc(N)nc(N)c2N=O)cc1	/	/	.	.	/	/	/
COc1ccccc1CCn1cnc(-c2cccc(F)c2)c1CC(C)C	/	/	.	.	/	/	/
CC1=CC(=C(C#N)C#N)C=C(C)N1CCN1CCN(C(=O)Nc2cccc(Cl)c2)CC1	.	.	5.0	.	.	.	4.6
Cc1ccc(S(=O)(=O)Nc2nc3ccc(N)cc3s2)cc1	.	/	.	.	.	.	/
OCCOCCn1c(-c2ccccc2)nc(=S)c2c1CCCC2	.	.	5.9	.	.	.	.
CC1CC(=O)Nc2ccccc2N1S(=O)(=O)c1ccc(Cl)cc1 (stereo unspecified)	.	.	.	.	.	.	/
Cc1ccn2c(=O)c(C(=O)O)cnc2c1	.	.	4.7	.	.	.	.
O=C(CCCC1=NS(=O)(=O)c2ccccc2N1)N1CCN(c2ccccc2Cl)CC1	/	/	/	.	/	/	/
c1ccc(CN=C2NN=C(c3ccccc3)CS2)cc1	.	.	.	.	.	.	/
CCC(NC(=O)Cc1c(C)c2cc3c(cc2oc1=O)OC(C)(C)CC3)C(=O)O (stereo unspecified)	.	.	5.2	.	.	.	.
O=C(CN1CCN(Cc2ccccc2)CC1)N/N=C\C=C/c1ccco1	.	.	6.9	.	.	.	5.5
C/C(=N\Nc1cccc(C(=O)O)c1)c1cc2ccccc2o1	.	.	5.5	.	.	.	.
CCCc1nc(SCc2ccccn2)c2c(=O)n(C)c(=O)n(C)c2n1	.	.	11	.	.	.	9.2
CCOC(=O)C1=C[C@@H](C(C)(C)C)N(S(=O)(=O)c2ccc(C)cc2)[C@H]1c1ccccc1	.	/	.	.	.	/	/
CCOC(=O)c1cc(-c2ccccc2)sc1NC(=O)COC(=O)c1cccc(S(N)(=O)=O)c1	.	.	.	.	.	.	/
COc1cccc(/C=C2\CC3(OC(=O)c4ccco4)CCCN2C3)c1 (stereo unspecified)	/	/	/	.	/	/	/
N#Cc1ccc(CSc2nnc(NC(=O)c3ccc(=O)[nH]c3)s2)cc1	.	.	6.0	.	.	.	.
CCN1C(=O)/C(=C\c2nc3ccccc3c(=O)n2CC)c2ccccc21	.	.	4.7	.	.	.	.
CCOC(=O)c1sc(/N=C/c2ccc(O)cc2O)cc1C	.	/	5.3	.	.	.	.
CC(C)C(=O)OCCCN1CCC2(CCC(c3ccccc3)CC2)C1=O (stereo unspecified)	/	/	/	.	/	/	/
COc1ccc(CC(N)c2csc(Nc3nncc4ccccc34)n2)cc1 (stereo unspecified)	.	/	.	.	.	/	/
COCCNc1nc(Nc2ccc(C#N)cc2)c2sccc2n1	.	/	5.1	.	.	/	.
O=C1c2ccccc2C(=O)c2c1oc(C(F)(F)F)c2C(=O)c1ccccc1	.	.	51	.	.	.	58
CCCCc1c(-c2ccccc2OC)ncn1Cc1ccc(Cl)cc1Cl	/	/	.	.	/	/	/
COc1ccc(NC(=O)COC(=O)C2CCCCC2)c([N+](=O)[O-])c1	.	.	11.8	.	.	.	8.1
CN(C)/N=C/c1ccc(P(c2ccc(/C=N/N(C)C)o2)c2ccc(/C=N/N(C)C)o2)o1	.	/	5.4	.	.	/	.
Nc1c(C=C2C=CC(=O)C=C2)c(=O)nc2sc(CC(=O)N3CCOCC3)nn12	.	.	.	.	.	.	/
C[C@@H]1/C=C/CC(=O)N[C@H](c2cccc(Br)c2)[C@H](C)/C=C/CC(=O)N[C@@H]1c1cccc(Br)c1	/	/	/	.	/	/	/
Cc1ccc(C(=O)N/N=C/C=C/c2ccccc2)o1	.	.	8.8	.	.	.	8.2
O=C(Nc1ccc(C(=O)O)cc1)/C(=C\c1ccc2c(c1)OCO2)NC(=O)c1ccco1	.	.	7.4	.	.	.	5.0

High-throughput results from PubChem BioAssay.
